{
  "source": "PubChem BioAssay (Tox21)",
  "note": "Results filed as inconclusive are left out. A number with no mark means an inactive call. Calls of active or inactive are those of the source. The call rests on the fitted dose curve; in most records, active means well fitted cell-killing curve with a large enough effect in the repeat runs (not every such curve was filed as active); inconclusive means weak or mixed curves, or effect the other way; inactive means no such curve, though single readings can be large or run the other way. On the % scale 0 is the no-effect control and ±100 the full control effect.",
  "data": [
    {"test": "qHTS assay to identify small molecule antagonists of the estrogen related receptor signaling pathway with the pleiotropic PPARgamma coactivator (PGC) from Tox21 10K library - cell viability counter screen (AID 1224840); further: nearly all actives have a fitted effect of over 40% in size", "conditions": "PGC/ERR reporter cells viability, CellTiter-Fluor, 17.5 h; series mostly up to 92.4 µM; viability change, negative = cytotoxic: at the top concentration", "from_the_text": "National Center for Advancing Translational Sciences [NCATS]\nNIH Chemical Genomics Center [NCGC]\nU.S. Environmental Protection Agency [EPA]\nNational Institutes of Environmental Health Sciences [NIEHS]\nNational Toxicology Program [NTP]\nU.S. Food and Drug Administration [FDA]\nEstrogen related receptors (ERRs), the first orphan nuclear receptors discovered, play an important role in the control of cellular energy metabolism. ERRs are required for high-energy production in response to the environmental challenges. The pleiotropic PPARgamma coactivator (PGC) is a major partner of ERR and a key regulator in energy homeostasis. Together they have been implicated in the etiology of metabolic disorders such as Type 2 diabetes and metabolic syndrome. ERR-alpha was also identified as an adverse marker for breast cancer progression; ERR-alpha-positive tumors have a poor prognosis. To screen and to identify environmental compounds that perturb the ERR and PGC/ERR signaling pathways could provide valuable information for potential therapeutic or preventive measures in the treatment of metabolic disease. To differentiate true PGC/ERR antagonists or agonist from cytotoxic substances, the assay is multiplexed with cell viability assay.\nTox21 Assay Protocol Summary:\nThe PGC/ERR cells were dispensed at 2,000 cells/5 ul/well in 1536-well white plates using a Multidrop dispenser. After the assay plates were incubated at a 37 C/5% CO2 incubator for 6 hours, 23 nL of compounds dissolved in DMSO, positive and negative controls or DMSO only was transferred to the assay plate by a pin tool. The plates were incubated at 37 C for 17.5 hours. 1 ul/well of CellTiter-Fluor reagent was added into the assay plates using a Flying Reagent Dispenser. After 30-minute incubation at 37 C/5% CO2, the fluorescence intensity in the plates was measured using a ViewLux plate reader.", "values": [
      {"smiles": "CCN(CC)CCNC(=O)c1cc(S(C)(=O)=O)ccc1OC", "viability change, negative = cytotoxic": "1.8% [at 42.5 µM]"},
      {"smiles": "C[N+](C)(C)CCCCCC[N+](C)(C)C", "Potency": "inactive"},
      {"smiles": "Cc1cccn2c(=O)c(-c3nnn[nH]3)cnc12", "viability change, negative = cytotoxic": "11.8% [at 19 µM]"},
      {"smiles": "C[C@H]1C[C@@H](O)CC(C)(C)C1", "viability change, negative = cytotoxic": "-1.14%"},
      {"smiles": "FC(F)OC(Cl)C(F)(F)F", "note": "(stereo not given)", "viability change, negative = cytotoxic": "11.8%"},
      {"smiles": "COc1ccccc1OCC(O)CN1CCN(CC(=O)Nc2c(C)cccc2C)CC1", "note": "(stereo not given)", "viability change, negative = cytotoxic": "-3.54% [at 42.5 µM]"},
      {"smiles": "OCCOc1ccc(OCCO)cc1", "viability change, negative = cytotoxic": "-2.85%"},
      {"smiles": "CO/N=C(/C(=O)N[C@@H]1C(=O)N2C(C(=O)OCOC(=O)C(C)(C)C)=C(C)CS[C@H]12)c1csc(N)n1", "viability change, negative = cytotoxic": "2.13% [at 42.5 µM]"},
      {"smiles": "NS(=O)(=O)c1cc(C(=O)NN2C[C@H]3[C@H]4CCC(C4)[C@H]3C2)ccc1Cl", "viability change, negative = cytotoxic": "-0.888% [at 42.5 µM]"},
      {"smiles": "CCC=O", "viability change, negative = cytotoxic": "-0.564%"},
      {"smiles": "C[C@](N)(Cc1ccc(O)cc1)C(=O)O", "viability change, negative = cytotoxic": "-0.23% [at 8.39 µM]"},
      {"smiles": "N#Cc1ccc(C2CCCc3cncn32)cc1", "note": "(stereo not given)", "viability change, negative = cytotoxic": "-0.329% [at 42.5 µM]"},
      {"smiles": "Cn1cc(S(C)=O)c(=O)c2ccc(F)cc21", "note": "(stereo not given)", "viability change, negative = cytotoxic": "-5.11% [at 42.5 µM]"},
      {"smiles": "OC[C@]1(O)OC[C@@H](O)[C@H](O)[C@@H]1O", "Potency": "inactive"},
      {"smiles": "OC1CCCCC1c1ccccc1", "note": "(stereo not given)", "viability change, negative = cytotoxic": "4.48%"},
      {"smiles": "CC(C)c1cc2c(cc1S(=O)(=O)O)[C@@]1(C)CCC[C@@](C)(C(=O)O)[C@@H]1CC2", "viability change, negative = cytotoxic": "2.99% [at 42.5 µM]"},
      {"smiles": "NS(=O)(=O)c1cc(C(=O)O)cc(N2CCCC2)c1Oc1ccccc1", "viability change, negative = cytotoxic": "10.7% [at 42.5 µM]"},
      {"smiles": "C=CCS(=O)(=O)O", "viability change, negative = cytotoxic": "5.84%"},
      {"smiles": "NC(=O)COCCN1CCN(C(c2ccccc2)c2ccc(Cl)cc2)CC1", "note": "(stereo not given)", "viability change, negative = cytotoxic": "2.87% [at 42.5 µM]"},
      {"smiles": "O=c1cc(-c2ccccc2)oc2ccccc12", "Potency": "inactive"},
      {"smiles": "CC(C)NCCCC1(C(N)=O)c2ccccc2-c2ccccc21", "viability change, negative = cytotoxic": "6.87% [at 42.5 µM]"},
      {"smiles": "O=C(O)CCCc1ccccc1", "viability change, negative = cytotoxic": "5% [at 42.5 µM]"},
      {"smiles": "O=C[C@H](O)[C@@H](O)[C@H](O)[C@H](O)CO", "viability change, negative = cytotoxic": "2.73%"},
      {"smiles": "CCOC(=O)[C@H](CCc1ccccc1)N[C@@H](C)C(=O)N1[C@H](C(=O)O)C[C@@H]2CCC[C@@H]21", "viability change, negative = cytotoxic": "1.25% [at 42.5 µM]"},
      {"smiles": "CC(C)(O)C(=O)c1ccccc1", "viability change, negative = cytotoxic": "6.99%"},
      {"smiles": "CCOC(=O)c1cccc(N)c1", "viability change, negative = cytotoxic": "-3.22% [at 42.5 µM]"},
      {"smiles": "C=C(C)CS(=O)(=O)O", "viability change, negative = cytotoxic": "3.34%"},
      {"smiles": "CCCc1cc(C(N)=S)ccn1", "viability change, negative = cytotoxic": "7.41% [at 42.5 µM]"},
      {"smiles": "N=C(N)c1ccccc1", "viability change, negative = cytotoxic": "6.32%"},
      {"smiles": "NS(=O)(=O)c1ccccc1Cl", "viability change, negative = cytotoxic": "9.05%"},
      {"smiles": "C[C@@H]1CCN(C(=O)[C@H](CCCN=C(N)N)NS(=O)(=O)c2cccc3c2NC[C@H](C)C3)[C@@H](C(=O)O)C1", "viability change, negative = cytotoxic": "-5.27% [at 42.5 µM]"},
      {"smiles": "CC(=O)OCC(=O)[C@@]1(O)CCC2C3CCC4=CC(=O)CC[C@]4(C)C3[C@@H](O)C[C@@]21C", "note": "(stereo not given in full)", "viability change, negative = cytotoxic": "0.0308% [at 42.5 µM]"},
      {"smiles": "CCCCCCCCCCCC", "viability change, negative = cytotoxic": "-2.71%"},
      {"smiles": "CC(C)CCCC(C)N", "note": "(stereo not given)", "viability change, negative = cytotoxic": "-2.11% [at 42.5 µM]"},
      {"smiles": "O=Cc1cccc([N+](=O)[O-])c1", "viability change, negative = cytotoxic": "7.96%"},
      {"smiles": "C/C=C(\\C)C#N", "viability change, negative = cytotoxic": "0.259%"},
      {"smiles": "N=C(N)c1ccc2cc(OC(=O)c3ccc(N=C(N)N)cc3)ccc2c1", "viability change, negative = cytotoxic": "-7.18% [at 42.5 µM]"},
      {"smiles": "NCCc1cnc[nH]1", "viability change, negative = cytotoxic": "16.6% [at 42.5 µM]"},
      {"smiles": "CC(=O)Nc1c(I)cc(I)c(C(=O)O)c1I", "viability change, negative = cytotoxic": "-6.3% [at 42.5 µM]"},
      {"smiles": "CCN1CCC[C@H]1CNC(=O)c1c(O)c(Cl)cc(Cl)c1OC", "viability change, negative = cytotoxic": "19.1% [at 42.5 µM]"}
    ]}
  ]
}
